# Source: PubChem BioAssay (National Center for Advancing Translational Sciences (NCATS))
# Sampled rows, rich in hits. Any-hit rate of the full collection: about 10%.
# hNpr1 antagonist: antagonists of human natriuretic peptide receptor Npr1; P16066; AID 1347048; HEK293 hNpr1 GloSensor cGMP, ANP-stimulated luminescence; 1.6% of 76,000 active; Potency, µM (highest dose often 46.3 µM), hits mostly inhibitors; calls by dose curve; also: nearly all actives have a fitted effect of over 60% in size
#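 Compound pre-incubated 30 min at room temperature on GloSensor-loaded HEK293 cells stably carrying hNpr1 and the pGS-40F cGMP biosensor. Stimulation uses hNppA at 0.1 nM final; luminescence is taken at baseline and 20 min post-agonist.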
# GPT2 inhibitor: GPT2 alanine aminotransferase inhibition. Recombinant GPT2, coupled pyruvate oxidase/HRP Amplex Red fluorescence. Potency, µM (series often up to 57.7 µM), most hits filed as inhibitors. 0.25% of 100,000 active; also: nearly all actives have a fitted effect of over 60% in size
# Target sequence (Q8TD30 whole entry, looked up): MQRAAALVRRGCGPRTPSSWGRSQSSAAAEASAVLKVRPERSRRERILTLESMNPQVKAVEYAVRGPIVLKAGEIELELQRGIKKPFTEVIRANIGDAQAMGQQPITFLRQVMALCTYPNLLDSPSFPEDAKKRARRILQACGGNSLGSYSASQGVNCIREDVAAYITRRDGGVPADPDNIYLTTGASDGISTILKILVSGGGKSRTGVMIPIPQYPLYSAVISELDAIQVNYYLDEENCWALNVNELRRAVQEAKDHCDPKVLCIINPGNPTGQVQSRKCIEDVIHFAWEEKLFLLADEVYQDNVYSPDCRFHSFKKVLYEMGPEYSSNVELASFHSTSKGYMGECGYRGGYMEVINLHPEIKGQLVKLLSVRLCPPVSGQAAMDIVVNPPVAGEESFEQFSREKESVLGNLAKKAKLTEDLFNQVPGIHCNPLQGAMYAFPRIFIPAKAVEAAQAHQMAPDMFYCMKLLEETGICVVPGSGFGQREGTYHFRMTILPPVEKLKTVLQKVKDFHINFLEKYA
#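 Fluorescence read-out: pyruvate from GPT2 turnover coupled to pyruvate oxidase, HRP and Amplex Red (0.2mM ThPP, 0.2U/mL PO and HRP, 50uM Amplex final). Substrates 250uM a-KG, 2mM L-alanine; enzyme 10ng/uL; 30 min RT.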
# FLuc inh: Photinus pyralis luciferase inhibition. P08659. purified P. pyralis luciferase, luminescence, biochemical. Potency, µM (titrated, usually from 115 µM), actives largely listed as inhibitors. 2.5% of 76,000 active. AID 1347043; also: nearly all actives have a fitted effect of over 65% in size
#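 Cell-free enzyme assay, 10nM P. pyralis luciferase, luciferin and ATP each at 10uM. Inhibition profiled over a 6-point titration, read as luminescence.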
# HEK cytotox: HEK 293 cell cytotoxicity; HEK 293 viability, ATP luminescence (CellTiter-Glo), 48-72 h; Potency, µM (series often up to 115 µM), hits mostly inhibitors; 6.6% of 94,000 active; also: nearly all actives have a fitted effect of over 60% in size
#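 Luminescence from cellular ATP, measured with CellTiter-Glo, indicates HEK 293 viability. Cells plated at 250 cells/well are treated with compound for 48 or 72 hr at 37 degree Celsius before reagent addition.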
# 3T3 cytotox: cytotoxic compounds in NIH 3T3 cells; NIH 3T3 viability, CellTiter-Glo ATP luminescence, 48-72 h; Potency, µM (doses to about 96.7 µM), hits mostly inhibitors; 4.3% of 94,000 active; also: nearly all actives have a fitted effect of over 55% in size
#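 Cytotoxicity is measured as loss of cellular ATP: NIH 3T3 cells (400/well) are exposed to compound for 48 or 72 hr at 37 °C, then CellTiter-Glo luminescence is imaged after 10 min at room temperature.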
# Hits are given with their value; . = inactive; ? = inconclusive; / = no result shown; ! = not confirmed by another sample; [ ] = another dose, or the depositor's remark. Unless noted, calls follow the shape of the dose curve; as a rule, active = well fitted curve in the direction sought with a large enough effect; inconclusive = small, poorly fitted or top-dose-only effect, or another doubt; inactive = no such curve, though single readings can be large; an effect the other way counts as inactive or inconclusive.
SMILES,hNpr1 antagonist,GPT2 inhibitor,FLuc inh,HEK cytotox,3T3 cytotox
O=C(C[C@@H]1CCNC[C@@H]1Cc1cc(-c2ccc(F)cc2)on1)NCc1ccc(F)cc1,.,.,.,79µM,40µM
COc1ccc(-n2nc3n(c2=O)CCN(Cc2ccsc2)C3)cc1,/,.,/,?,31.6µM
COc1ccc(-c2cnc3[nH]cc(CC(=O)NC4CCOCC4)c3c2)cc1,.,.,?,?,25µM
CC(C(=O)NCc1ccccc1)N1C(=O)COc2ccc(C(=O)COc3ccc(Cl)cc3)cc21 (stereo not given),.,.,.,89µM,?
COCCN1Cc2ccc(Nc3ccc(OC)cc3)nc2C(C)(C(=O)NC(C)C)C1 (stereo not given),.,.,.,?,?
Clc1ccc(-c2cnc3n2C[C@H](CNC2CCOCC2)OC3)cc1,.,?,.,?,89µM
O=C(O)C[C@@H]1CCN(C(=O)NC2CCCCC2)C[C@@H]1CCN1CCCCC1,.,.,.,.,.
COc1ccccc1-c1cccc(CN2CCCC(C(=O)N3CCC(c4ccccc4)CC3)C2)c1 (stereo not given),/,.,/,40µM,?
COCCC(=O)N1CC(Oc2ccccc2-c2nc(C3CC3)no2)C1,/,.,/,.,.
CCN1c2cc(C(=O)Nc3ccc(C(C)C)cc3)ccc2C(=O)N2CCCCCC21 (stereo not given),.,.,.,?,22µM
O=C(Cc1ccc(F)cc1)NC1CCN(Cc2cccc(-c3ccc(F)c(F)c3)c2)CC1,/,.,/,.,.
Cc1ccc(-c2ccc3nnc(CNC(=O)c4cc(F)ccc4Cl)n3n2)cc1,.,.,.,31.6µM,?
Oc1cccc(C2NC(=S)Nc3cccc(F)c32)c1 (stereo not given),/,.,/,/,/
C[S+](=O)([O-])CCn1ncc2cc(OCC3CCN(Cc4ccccc4)CC3)ccc21,.,.,.,?,?
COc1ccc(Nc2ccnc(N3CCCC(C(=O)N4CCCCC4)C3)n2)cc1 (stereo not given),/,.,/,?,?
CC(=O)Nc1cccc(-c2ccnc(-c3nnc(C)n3-c3ccccc3)c2)c1,.,.,.,?,.
Cc1ccc(S(=O)(=O)NC[C@H]2O[C@@H](CO)[C@@H](O)[C@H]2N2CCCC2)cc1,.,.,.,.,.
COc1ccc(NC(=O)c2ccc3c(c2)N(C)C2CCCCCN2C3=O)cc1Cl (stereo not given),.,.,.,44.7µM,39.8µM
CN1CCCC2(C1)CN(Cc1cccnc1)c1ccc(C(=O)NCC3CCCCC3)cc12 (stereo not given),.,.,.,89µM,35µM
COc1ccc2nc(C[C@@H]3C[C@@H](C(C)C)[C@H](CNCc4ccccc4)C=C3C)[nH]c2c1,.,.,.,45µM,50µM
CN(Cc1ccc(F)cc1)C(=O)NC1CCCC1,.,.,.,.,.
Cc1ccc(C2Cn3nnc(C(=O)N4CCC(C(=O)NC5CCCCCC5)CC4)c3CO2)cc1 (stereo not given),.,.,?,?,.
CCn1ccc2sc(C)c(C(=O)N3CCC(Cc4ccccc4)CC3)c2c1=O,.,?,.,?,?
Cc1nn(-c2ccccc2)c2c1C(C(C)C)N(C1CCN(C(=O)c3ccccc3F)CC1)C2=O (stereo not given),/,/,/,45µM,?
CCNC(=O)N1CCC(Cc2ccc(C(=O)Nc3cccc(F)c3)cc2)CC1,11.2µM,.,25.1µM,39.8µM,?
SMILES,hNpr1 antagonist,GPT2 inhibitor,FLuc inh,HEK cytotox,3T3 cytotox
CSc1ccc(-c2cccc(CN3CCC(N[S+](=O)([O-])CCC(F)(F)F)CC3)c2)cc1,/,/,/,.,?
COc1cccc(Cn2c(=O)c3ccnn3c3ccc(C(=O)O)cc32)c1,.,.,.,.,?
Cc1c(-c2ccccc2F)[nH]c2ccc(CNC(=O)CCn3cnnc3)cc12,.,.,?,.,?
COc1ccc(C(=O)NC2CCN(c3nccc(Nc4ccccc4F)n3)CC2)cc1,/,.,/,?,.
COc1ccc(NC(=O)[C@@H]2C[C@H](c3ccc(F)cc3)N(Cc3csc(C)n3)C2)c(C)c1,.,.,.,89µM,71µM
CCc1cc(CN(C)C(=O)c2oc3cc(OC)ccc3c2C)on1,.,.,.,?,?
O=C(Nc1cccc(F)c1)c1cc2n(n1)CC(c1ccc(Br)cc1)OC2 (stereo not given),.,.,?,?,?
CCCn1cc(CN2CCc3nc(N4CCN(C)CC4)[nH]c(=O)c3CC2)c2ccccc21,.,.,.,.,.
O=C(C1CC1)N1CCC(Cc2noc(-c3ccccc3)n2)C1 (stereo not given),.,.,.,.,?
CC(C)(Oc1nn(Cc2cccc(Cl)c2)c2ccccc12)C(=O)NCCN1CCOCC1,.,.,.,50.1µM,?
Cc1ccc(OCc2nc(C3CCN(S(=O)(=O)Cc4ccccc4F)C3)no2)cc1 (stereo not given),?,.,.,25µM,?
C[S+](=O)([O-])N1Cc2ccccc2OC2(CCN(C(=O)c3ccc4[nH]ccc4c3)CC2)C1,/,.,/,.,.
Cc1ccc2c(C)c(C(=O)N(C)Cc3noc4c3CCCC4)oc2c1,.,.,.,45µM,?
CCCNC(=O)CCC1CCN(C(=O)c2ccccc2F)CC1,.,.,40µM,.,.
COc1cccc(CCc2ccccc2C(=O)N2CC[C@H](CO)[C@@H](O)C2)c1,.,.,.,.,.
O=C(NCCCc1ccccc1)c1cc(-c2cccc(C(F)(F)F)c2)c2nncn2n1,/,.,/,.,.
O=C(c1ccc(-c2cccs2)cc1)N1CCC(N[S+](=O)([O-])c2ccccc2)CC1,/,.,/,44.7µM,?
O=C(c1ccccc1F)N1CCN(C(=O)c2nc3cccnc3n(C3CCCC3)c2=O)CC1,/,.,/,.,.
COc1ccc(-c2ccc3nc(-c4ccccc4)oc3c2)c(OC)c1OC,.,.,.,44.7µM,?
O=C(N[C@@H]1CN(Cc2ccc(CO)o2)CCC[C@H]1O)c1ccc(OCc2ccccc2)cc1,.,?,.,?,?
Cc1ccc(-c2cccc(CN3CCCC(N[S+](=O)([O-])c4c(C)noc4C)C3)c2)cc1Cl (stereo not given),/,.,/,13µM,16µM
COc1cccc(CNC(=O)C2CCN(Cc3ccccc3-c3cccnc3)CC2)c1,/,.,/,?,?
O=C(NCc1ccc(F)cc1)c1ccc2nnc(-c3cccc(C(F)(F)F)c3)n2c1,/,.,/,40µM,?
O=C(c1ccc(Cl)cc1)N1CCN(c2nccc(Nc3ccccc3F)n2)CC1,/,.,/,?,?
CC(C)c1nccn1CCCNC(=O)c1ccc(N2CCC(CO)CC2)nc1,.,.,.,.,.
NCc1ccc(-c2cccc(C(F)(F)F)c2)cc1,/,.,/,32µM,32µM
CC(=O)c1ccc(NC(=O)N[C@H]2CO[C@H]3[C@@H]2OC[C@@H]3n2nnnc2Oc2ccc(-n3ccnc3)cc2)cc1,.,.,.,.,.
O=S(=O)(c1ccc2c(c1)CCC2)N1CC(n2cnnc2C2CCCO2)C1 (stereo not given),/,.,/,?,.
Cc1cccc(NC(=O)c2ccc(CN3C(=O)NC4(CCOCC4)C3=O)cc2)c1,.,.,?,?,.
O=C(c1ccccc1)N1CCC2(C1)C(=O)N(CCc1ccccc1)c1ccccc12 (stereo not given),.,.,.,35µM!,?
